D2 PAM-1 = Beta-Arrestin HTS for Positive Allosteric Modulators of the Human D2 Dopamine Receptor: Potentiators; 360,000 compounds, 0.23% hits; DiscoveRx D2 beta-arrestin cells, luminescence, 90 min; 100% = 57 uM dopamine signal; potentiation, % (test concentration not listed); D(2) dopamine receptor (Homo sapiens), P14416; in the data active means potentiation above about 50%; inconclusive means mostly about 30% to 49%
Target sequence (P14416 whole entry, looked up): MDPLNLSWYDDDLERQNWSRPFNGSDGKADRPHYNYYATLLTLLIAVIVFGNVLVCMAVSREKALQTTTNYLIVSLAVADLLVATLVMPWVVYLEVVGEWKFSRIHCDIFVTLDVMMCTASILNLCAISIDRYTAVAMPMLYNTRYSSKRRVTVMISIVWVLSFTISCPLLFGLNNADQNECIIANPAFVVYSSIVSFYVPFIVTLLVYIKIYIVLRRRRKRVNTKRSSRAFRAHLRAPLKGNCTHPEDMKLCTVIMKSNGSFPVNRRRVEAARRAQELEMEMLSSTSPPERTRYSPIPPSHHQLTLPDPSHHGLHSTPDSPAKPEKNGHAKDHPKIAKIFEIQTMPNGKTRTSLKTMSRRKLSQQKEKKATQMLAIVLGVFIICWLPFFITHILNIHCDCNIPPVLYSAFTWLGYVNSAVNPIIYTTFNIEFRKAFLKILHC
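D2 cells co-treated with compound plus 50 nM dopamine (EC20) for 90 min at 37 deg C to detect potentiation. Beta-arrestin recruitment was read as enzyme-fragment luminescence after 1 h at ambient temperature. Full response was set by 57 uM dopamine.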
D2 antagonist = HTS Assay for Allosteric Antagonists of the Human D2 Dopamine Receptor: Primary Screen for Antagonists; D(2) dopamine receptor (Homo sapiens), P14416; HEK293 TREx D2 cells, calcium flux, dopamine EC80; inhibition, % at 10 µM; 340,000 compounds, 2% hits; AID 485344, 2010; in the data active means inhibition above about 30%; inactive means below that, where a call was filed; further: 0% is about no effect
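Tetracycline-induced HEK293 TREx cells expressing D2 receptor forced-coupled to calcium signalling, loaded with no-wash calcium dye. Compounds added and calcium flux read 180 s, then dopamine added at EC80 and read a further 180 s.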
D2 PAM-2 = HTS Assay for Positive Allosteric Modulators of the Human D2 Dopamine Receptor: Primary Screen for Potentiators. AID 485347, 2010. 340,000 compounds, 0.34% hits. HEK293 T-REx D2, calcium flux, EC20 dopamine potentiation. potentiation, % at 10 µM;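 active means potentiation over 3 SD above the plate norm, cut at about 30% in these data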; further: 0% is about no effect
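Tetracycline-induced HEK293 T-REx cells force-coupled to calcium signalling expressed D2; compounds were pin-added after a 10 s baseline, read kinetically 180 s, then an EC20 dopamine challenge followed with a further 180 s calcium read.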
D2 ag-1 = Beta-Arrestin HTS for Positive Allosteric Modulators of the Human D2 Dopamine Receptor: Agonists. DiscoveRx PathHunter D2 beta-arrestin, luminescence, 90 min; 100% = 57 uM dopamine signal. activation, % (no concentration beside the values). 360,000 compounds, 0.084% hits; in the data active means activation above about 40%; inconclusive means between about 15% and that limit
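DiscoveRx PathHunter D2 beta-arrestin cells (2,100/well) attached overnight, then compound-stimulated 90 min at 37 C in HBSS/10 mM HEPES/0.1% Tween-20 buffer; beta-galactosidase complementation read by luminescence after 1 h at ambient temperature. Dopamine 57 uM final (EC100) as control.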
D2 ag-2 = HTS Assay for Allosteric Agonists of the Human D2 Dopamine Receptor: Primary Screen for Agonists; D(2) dopamine receptor (Homo sapiens), P14416; HEK293 T-REx D2 cells, calcium flux agonist mode; activation, % at 2 µM; 340,000 compounds, 0.53% hits; AID 485358, 2010;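 active means activation over 3 SD above normal in the single-dose calcium agonist read, cut at about 30% in these data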; further: 0% is about no effect
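Agonism scored from kinetic calcium signal (1 read/sec, 180 s) following compound pin transfer, after a 10 s baseline. Cells: HEK293 Trex line expressing inducible D2 receptor coupled to calcium, dye-loaded after overnight culture at 30 C.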
Numbers without * were called inactive; ? = inconclusive; / = no result given. Only some compounds are listed: those with a hit (about 2.4% of all), similar ones and a draw of the others.

SMILES | D2 PAM-1 | D2 antagonist | D2 PAM-2 | D2 ag-1 | D2 ag-2
CCc1nnc(NC(=O)c2ccc(COc3ccc(C)cc3)o2)s1 | -0.2 | 30.2* | 0.0 | -3.0 | 0.6
CC(C)(C)c1ccc2c(c1)OCC(C(=O)O)O2 (centres undefined) | 2.2 | / | 112.9* | -4.0 | /
O=C(NCc1ccco1)c1cc([N+](=O)[O-])cc([N+](=O)[O-])c1 | 83.2* | 6.0 | 2.8 | 13.9 | 0.0
Cc1cc(C(C)(C)C)ccc1OC(=O)C1=CC=CN2CCS(=O)(=O)N=C12 | 1.4 | 40.2* | 7.4 | -4.5 | 1.2
CC(=O)c1ccccc1OCC(O)CN1CCN(CCN2C(=O)c3cccc4cccc(c34)C2=O)CC1 (centres undefined) | -15.1 | 36.3* | -23.0 | -2.1 | -1.7
Cc1cc(C)c(C(=O)Nc2ccccc2)c(SCC(=O)Nc2ccc(Br)cc2C)n1 | / | / | -11.3 | / | /
O=C(Nc1nnc(-c2ccccc2)o1)c1nc2ccccc2s1 | -18.1 | 8.3 | -11.3 | -12.3 | 43.9*
Cc1cc(C)c2c(=O)[nH]c(SCC(=O)N(C)C)nc2n1 | -2.0 | -0.9 | 36.7* | -2.8 | 0.4
COc1ccc(C(=O)C(CCCCC(CN(C)C)C(=O)c2ccc(OC)cc2)CN(C)C)cc1 (centres undefined) | -34.5 | / | / | -1.3 | /
COc1ccc(S(=O)(=O)Cc2ccc(C(=O)N3CCN(Cc4ccccc4)CC3)o2)cc1 | -3.5 | -0.2 | 5.6 | 1.4 | 2.9
O=C(COC(=O)CCN1C(=O)C2CC=CCC2C1=O)NCCc1ccc(F)cc1 (centres undefined) | -5.2 | 37.1* | -11.5 | -3.1 | 0.3
Cc1ccc(N(C(=O)c2snc(C(N)=O)c2N)C(C(=O)NCC2CCCO2)c2ccc(C)o2)c(C)c1 (centres undefined) | -3.5 | -8.0 | 2.3 | -1.5 | -1.7
OCC1(Cc2ccccc2)CCCN(Cc2ccc(-c3ccco3)cc2)C1 (centres undefined) | -28.9 | 54.2* | -20.1 | -5.9 | -1.9
Cc1nnc(SCC(=O)NCc2ccco2)n1Cc1ccccc1 | -15.0 | / | / | -0.8 | /
O=C(NCCCN1CCN(c2ccccc2)CC1)c1nnc(Cc2ccc(F)cc2)o1 | / | / | -6.1 | / | 0.2
CCC(=O)Nc1sc2c(c1C(N)=O)CCN(Cc1ccccc1)C2 | -12.6 | 38.1* | -3.7 | -4.7 | 54.5*
Cc1ccc(C)c(N2CCN(CCCNC(=O)Cn3cccc3C(=O)c3ccccc3)CC2)c1 | -26.1 | 41.0* | -46.4 | -1.9 | 0.5
COc1ccc(OC)c(NC(=O)C2CC(=O)n3ncnc3N2)c1 (centres undefined) | -7.7 | 7.8 | 33.3* | 0.4 | 0.8
CCc1ccccc1NC(=O)c1ccc2nc(C(C)C)oc2c1 | / | / | 7.7 | / | -0.6
Cc1noc(C)c1CSc1nc2ccccc2s1 | -0.9 | 18.0 | / | -1.7 | -0.4
COC(=O)c1[nH]c2cccc(C)c2c1NC(=O)CN1CCN(c2ccccc2OC)CC1 | -12.2 | 54.4* | -21.8 | 2.0 | 39.0*
C/C(=N/Nc1ccc(C(=O)O)cc1)c1ccc(O)c(O)c1O | 84.7* | -6.4 | 0.4 | ? | -0.3
COc1cccc2sc(N3CCN(C(=O)CCS(=O)(=O)c4ccc(F)cc4)CC3)nc12 | / | / | 5.0 | / | -2.0
O=C(NCC(c1ccco1)S(=O)(=O)c1cccs1)c1ccccc1F (centres undefined) | / | / | -1.1 | / | -0.1
CCN(CC)CC(=O)Nc1cc(N(C)C)nc2ccccc12 | -7.2 | 1.3 | -12.7 | -1.8 | -0.3
SMILES | D2 PAM-1 | D2 antagonist | D2 PAM-2 | D2 ag-1 | D2 ag-2
COc1c(C)cc(Br)cc1C(=O)Nc1ccccc1C | -4.9 | 7.7 | -2.9 | -8.8 | -1.5
COc1ccc(OC)c(S(=O)(=O)Nc2cccc3c(O)cccc23)c1 | 1.4 | / | / | 1.9 | /
CCc1ccc(-c2nc(CS(=O)CC(=O)NCc3ccco3)c(C)o2)cc1 (centres undefined) | -1.8 | -11.3 | 73.2* | -0.2 | -0.3
O=C(N/N=C/c1cccc(Br)c1)c1ccc(Br)cc1 | -14.3 | 49.9* | -20.1 | -0.9 | -1.9
COc1ccc(C(C(=O)NC2CCCC2)N(C(=O)c2ccoc2C)c2ccc(C)cc2)cc1 (centres undefined) | -16.7 | 50.1* | -4.0 | -1.2 | -0.6
CCN1CCN(C(=O)Nc2cccc(C(F)(F)F)c2)CC1 | -6.8 | -3.6 | -5.9 | 1.2 | 0.3
CC1=C(C#N)C2(O)C(=O)c3ccccc3C2(O)N1 (centres undefined) | -3.9 | -7.5 | -7.0 | -0.3 | 1.8
CCc1ccc(NC(=O)N(Cc2cccnc2)Cc2ccco2)cc1 | -14.4 | -5.6 | 32.4* | -2.0 | -0.5
N#Cc1ccc(CN2C(=O)c3ccccc3Sc3ccc(C(=O)OCc4ccco4)cc32)cc1 | / | / | -8.2 | / | -0.1
COC(=O)c1ccccc1-n1c(CCC(=O)O)ccc1-c1ccc(F)cc1 | 56.0* | 3.4 | 0.2 | 8.9 | 0.3
Cc1ccc(S(=O)(=O)N2CCCCC2)cc1NC(=O)COC(=O)C1=COCCO1 | -4.8 | 12.0 | 38.0* | -0.9 | 0.6
O=C1CCCc2c1cc(C(=O)Nc1ccc(Br)cn1)c(=O)n2-c1ccccc1 | 55.2* | 10.5 | -3.0 | 11.0 | 3.8
O=C(C1CC1)N1CCc2cc(Br)cc(S(=O)(=O)N3CCN(c4ccccc4)CC3)c21 | / | / | -1.6 | / | 0.6
COc1cccc(/C=C/C(=O)OCC(=O)c2ccc3c(c2)NC(=O)CO3)c1 | -4.7 | 42.1* | 17.1 | -0.1 | -0.2
O=c1[nH]c(=S)[nH]c(O)c1N=Nc1ccc(-c2ccccc2)cc1[N+](=O)[O-] | / | 19.2 | -0.1 | / | -0.9
Cc1ccc(S(=O)(=O)N(C)C)cc1NC(=S)N1CCCCC1CO (centres undefined) | -9.2 | 39.0* | -18.3 | -3.1 | 0.0
Cc1cccc(N(C)C(=O)CN(C)S(=O)(=O)c2ccc3[nH]c4c(c3c2)CCCC4)c1 | / | / | 2.7 | / | 0.1
CCN(CC)S(=O)(=O)c1ccc2c(c1)nc(CN(C)C(=O)Nc1ccc(C)c(F)c1)n2C | / | / | -14.0 | / | 0.0
Cc1ccc(S(=O)(=O)c2nnn3c2nc(NC(C)C)c2sccc23)cc1 | / | / | 0.9 | / | -0.3
O=C(O)Cc1cn(-c2ccccc2)nc1-c1ccc(Cl)cc1 | -16.2 | -10.4 | 30.9* | 0.7 | -0.7
Cc1ccc(N2CCN(CCCCN3C(=O)C4CCCN4C3=O)CC2)cc1 (centres undefined) | -23.7 | / | -28.5 | -1.2 | /
CCC(NC(=O)c1ccc([N+](=O)[O-])cc1[N+](=O)[O-])c1ccccc1 (centres undefined) | 73.5* | -2.4 | 7.2 | 10.5 | 0.6
